Data reported in PubChem BioAssay AID1053173 (Broad Institute, 2014).
The campaign covered roughly 1,500 compounds. About 390 (26%) were called active. No rule for the calls is given here. A selection follows. Results with a measured potency or affinity are listed apart.

What follows are compounds tested against Histone-lysine N-methyltransferase NSD2 (Homo sapiens) (UniProt O96028) (assay: blockers of NSD2 H4 peptide methylation – biochemical, AlphaScreen, cherry-picked samples, dose response (AID 1053173)). Conditions: 120 min; series mostly up to 10 µM.
Histone-lysine N-methyltransferase NSD2 (Homo sapiens), sequence (O96028 whole entry, looked up): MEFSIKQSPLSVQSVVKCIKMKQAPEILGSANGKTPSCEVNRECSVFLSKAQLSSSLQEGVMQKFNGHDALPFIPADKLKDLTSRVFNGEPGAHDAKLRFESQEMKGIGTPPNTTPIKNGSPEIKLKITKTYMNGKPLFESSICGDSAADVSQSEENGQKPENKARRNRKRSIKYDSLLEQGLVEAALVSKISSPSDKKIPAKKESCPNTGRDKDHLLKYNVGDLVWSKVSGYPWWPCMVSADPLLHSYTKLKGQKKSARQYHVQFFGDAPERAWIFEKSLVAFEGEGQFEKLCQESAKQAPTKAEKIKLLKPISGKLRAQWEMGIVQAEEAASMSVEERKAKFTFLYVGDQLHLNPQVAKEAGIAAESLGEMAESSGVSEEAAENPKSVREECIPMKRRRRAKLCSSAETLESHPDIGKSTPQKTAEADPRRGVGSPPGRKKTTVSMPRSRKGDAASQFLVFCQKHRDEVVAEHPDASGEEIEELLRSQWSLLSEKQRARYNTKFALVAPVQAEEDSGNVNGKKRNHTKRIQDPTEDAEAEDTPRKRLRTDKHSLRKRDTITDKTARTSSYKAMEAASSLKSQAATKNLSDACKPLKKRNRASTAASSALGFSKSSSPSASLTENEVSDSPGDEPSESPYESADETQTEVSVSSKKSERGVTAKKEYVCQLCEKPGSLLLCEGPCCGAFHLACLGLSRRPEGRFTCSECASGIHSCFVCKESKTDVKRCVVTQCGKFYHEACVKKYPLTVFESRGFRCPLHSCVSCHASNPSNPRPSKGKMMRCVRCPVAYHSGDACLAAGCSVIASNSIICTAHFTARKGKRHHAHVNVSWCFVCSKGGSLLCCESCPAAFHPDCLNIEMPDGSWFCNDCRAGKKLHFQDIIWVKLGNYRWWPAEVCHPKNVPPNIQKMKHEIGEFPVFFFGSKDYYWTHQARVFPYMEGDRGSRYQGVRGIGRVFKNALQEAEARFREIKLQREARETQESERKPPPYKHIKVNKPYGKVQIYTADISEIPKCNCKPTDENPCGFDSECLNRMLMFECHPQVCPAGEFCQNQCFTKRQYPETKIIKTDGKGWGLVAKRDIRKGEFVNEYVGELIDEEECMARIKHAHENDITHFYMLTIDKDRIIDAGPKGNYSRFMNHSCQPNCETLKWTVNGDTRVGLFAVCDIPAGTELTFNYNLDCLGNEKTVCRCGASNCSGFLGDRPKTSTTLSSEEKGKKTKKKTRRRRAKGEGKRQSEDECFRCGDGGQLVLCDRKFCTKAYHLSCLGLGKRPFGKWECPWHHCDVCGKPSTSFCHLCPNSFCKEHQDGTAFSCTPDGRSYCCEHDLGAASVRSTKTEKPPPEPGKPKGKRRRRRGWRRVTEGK

outcome, inactive:
O=C1CN(C(=O)COC(=O)c2ccc([N+](=O)[O-])s2)c2ccccc2N1
CCN(CC)S(=O)(=O)c1ccc(N2CCN(C)CC2)c(NC(=O)Nc2ccccc2F)c1
Cc1ccc(S(=O)(=O)N2CCN(C(=O)C(F)(F)F)C2c2ccc(N(C)C)cc2)cc1 (configuration not stated)
Cc1ccccc1CN1CCN(C(=O)c2ccco2)CC1
CC1Oc2ccc(C#N)cc2N(Cc2cccc(F)c2)C1=O (configuration not stated)
C=CCN1CCN(C(c2cccc(OC)c2OC)c2nnnn2CCC(C)C)CC1 (configuration not stated)
CC(=O)c1ccc(NC(=O)CC2Nc3cccc4cccc(c34)NC2=O)cc1 (configuration not stated)
O=C1CCCC2=C1C(c1ccc(O)c(O)c1)c1c(ccc3ncccc13)N2 (configuration not stated)
COCCCNC(=S)Nc1cccc2ncccc12
CN(CCc1ccccc1)C1CCCN(S(=O)(=O)N(C)C)C1 (configuration not stated)
C/C(CC(=O)NCCCN1CCOCC1)=N\NC(=O)COc1ccc(Cl)cc1
O=C(COC(=O)c1ccc([N+](=O)[O-])o1)NC1CCS(=O)(=O)C1 (configuration not stated)
Cc1cccc(NC(=O)c2ccc(NS(=O)(=O)c3cccc4cccnc34)cc2)c1
Cc1ccc(CSc2nnc(Nc3ccc(C)cc3)s2)cc1
CN(c1ccc(C(=O)O)cc1)S(=O)(=O)c1ccccc1
Cc1cc(C)c2c(c1)N[C@H](c1cccs1)[C@@H]1CCO[C@H]21
CC(NC(=O)c1cccc(Br)c1)c1ccccc1 (configuration not stated)
CCN(CC)C(=O)COc1ccc2oc(C)c(C(=O)OC(C)C)c2c1
COc1ccc(C)cc1NC(=O)CCNC(=O)Cn1cnc2ccccc2c1=O
Cc1ccc(Cn2c(SCC(=O)NCC3CCCO3)nc3c2c(=O)n(C)c(=O)n3C)cc1 (configuration not stated)
C/C(C=Nn1c(-c2ccc(F)cc2)n[nH]c1=S)=C/c1ccco1
Cc1ccc(C(=O)NC(=S)NNC(=O)c2ccccc2O)cc1
Cc1cc2ccccn2c1C(=O)c1ccc([N+](=O)[O-])o1
COc1ccc(S(=O)(=O)NCc2ccc3c(c2)OCO3)cc1OC
Cn1c(COc2ccc(Cl)cc2)nnc1SCC(=O)NC1CCCCC1
Cc1ccc(S(=O)(=O)N2CCCC(N3CCOCC3)C2)cc1Cl (configuration not stated)
O=C1CC(C(=O)N2CCc3ccccc32)CN1c1ccccc1 (configuration not stated)
O=C(NCCC(=O)N1CCc2ccccc21)c1ccco1
O=C(c1cc(-c2ccc(Cl)cc2)n(-c2ccc(Cl)cc2)n1)N1CCOCC1
O=C(OCC(=O)N1CCOCC1)c1ccc(Br)cc1
C=CCn1c(SCc2ccc3c(c2)OCO3)nc2scc(-c3ccco3)c2c1=O
Cc1cccc(OCC(=O)Nc2ncn[nH]2)c1C
N#Cc1ccc(OCC(=O)NCCCn2ccnc2)cc1
Cc1cc(OCCn2nc(C(=O)O)c3ccccc3c2=O)ccc1C(C)C
COCCCNC(=O)COc1ccc(Cl)c(C)c1
COCCNc1nc(-c2ccccc2)nc2ccccc12
CC(=O)c1ccc(NC(=S)NCCc2cccc(Cl)c2)cc1
COCCNC(=O)CN(C(=O)CCC(=O)Nc1nccs1)c1ccc2c(c1)OCO2
CCOC(=O)c1cc(NC(=O)CN2CCCC2)cc(C(=O)OCC)c1
O=C(Cn1cnc2c(cnn2-c2ccccc2)c1=O)OCc1ccccc1
CN(C)S(=O)(=O)c1ccc(Cl)c(C(=O)OCC(=O)c2ccco2)c1
CN(C(=O)CN1C(=O)S/C(=C\c2ccccc2F)C1=O)C1CCS(=O)(=O)C1 (configuration not stated)
COc1ccc(CN(C(=O)c2cccc(OC)c2)C2CCS(=O)(=O)C2)cc1 (configuration not stated)
COC(=O)c1nc(NC(=O)c2ccccc2)n[nH]1
Cc1ccc(C)c(NC(=S)Nc2cccc3cnccc23)c1
O=C(Nc1cc(Cl)ccc1-n1cncn1)c1cccs1
COc1ccc(C(C(=O)NC(C)(C)C)N(C(=O)CCC(=O)Nc2cc(C)on2)c2ccccc2F)cc1 (configuration not stated)
COc1cccc(/C=C2\N=C(SC)SC2=O)c1OC
Cc1c(C(=O)N2CCN(c3ccc(F)cc3)CC2)sc2ncnc(N3CCN(c4ccccn4)CC3)c12
COC(=O)c1ccc(Cn2cnc3c(sc4nc(N5CCOCC5)c5c(c43)CCCC5)c2=O)o1
CC(C)c1nc2oc3c(NCC4CCCO4)ncnc3c2c2c1COC(C)(C)C2 (configuration not stated)
CCO/C=C/C(=O)N(C)CCC#N
CCN(CC)C(=O)CSc1nc2ccccc2c(=O)n1CCC(=O)NCc1ccc(F)cc1
COc1cc(NC(=O)CCn2c(=O)oc3ccccc32)cc(OC)c1OC
Cc1[nH][nH]c(=O)c1C(c1ccc(-c2ccc(F)cc2)o1)c1c(C)[nH][nH]c1=O
Cc1[nH][nH]c(=O)c1C(c1ccc(-c2cccc(C(=O)O)c2)o1)c1c(C)[nH][nH]c1=O
Cc1ccc(OCCCC(=O)Nc2ccccc2C(F)(F)F)cc1
O=C(CC1SC2=NCCN2C1=O)Nc1ccccc1 (configuration not stated)
Cc1cccc(C)c1OCC(O)CNS(=O)(=O)c1ccccc1C(=O)N1CCCCC1 (configuration not stated)
Cc1ccc(-n2nc3c(=O)n(CC(=O)NCc4ccccc4)nc(C)c3c2C)cc1
Fc1ccc(C2CCNCC2COc2ccc3c(c2)OCO3)cc1 (configuration not stated)
CN(C)Cc1cc(O)c(CN(C)C)cc1O
Cc1ccc(S(=O)(=O)N2CCOCC2)cc1NC(=O)CSc1ccccn1
COc1cc2[nH]c(Cl)c([N+](=O)[O-])c2cc1OC
O=C(Nc1cccc(O)c1)c1ccc(Br)cc1
COc1cc(/C=C/c2nc3ccccc3c(=O)[nH]2)cc(Cl)c1O
CC(=O)Nc1cccc(C(=O)OCc2ccccc2)c1
Nc1nc(=S)c2ncn(C3OC(CO)C(O)C3O)c2[nH]1 (configuration not stated)
O=C(/C=C/c1ccc(-c2ccccc2)cc1)NCc1cccnc1
CC(C)(C)CC(=O)Nc1nnc(SCC(=O)NCc2cccs2)s1
C=CCn1c(=NC(=O)c2ccc(S(=O)(=O)N3CCCC3)cc2)sc2cc(NC(C)=O)ccc21
CC1(C)NC(=O)N(CCOCCOc2c(Cl)cc(Cl)cc2Cl)C1=O
COc1ccc(CC(=O)NC2CCCCCC2)c(OC)c1
Cc1cc(-c2n[nH]c(=S)n2N=Cc2cccc(OCc3ccccc3)c2)n[nH]1
CC(C)=NOCC(=O)Nn1c(COc2c(C)cccc2C)nc2ccccc2c1=O
COc1ccc2nc3cccc(OC)c3nc2c1
C=CCOCC(O)Cn1c(N2CCCC2)nc2c1c(=O)n(C)c(=O)n2C (configuration not stated)
CSCCC(NC(=O)c1ccccc1Cl)C(=O)NCC(c1ccc(F)cc1)N1CCOCC1 (configuration not stated)
COc1cc(C(=O)NC(C)c2ccc3ccccc3c2)cc(Cl)c1O (configuration not stated)
COc1cccc(-c2nn3c(-c4ccco4)nnc3s2)c1
COc1ccc(-c2nnc3n2N=C(C)CS3)cc1
Cn1c(=O)[nH]c2nnc(-c3ccc(Cl)c(Cl)c3)nc2c1=O
CCOc1ccccc1NC(=O)C1CCCN1C(=O)c1cccs1 (configuration not stated)
CSc1nc(N)nc(N(C)C)n1
O=C(COC(=O)c1ccccc1F)NC1CC1
CCOc1ccc(C(CC(=O)O)NC(=O)C23CC4CC(CC(C4)C2)C3)cc1OC (configuration not stated)
Cc1nc([N+](=O)[O-])c(C(=O)OCc2ccccc2F)n1C
CNc1c(N)n(Cc2ccccc2)c(=O)[nH]c1=O
Cc1ccccc1CS(=O)(=O)CC(O)CN1CCCC1=O (configuration not stated)
COc1ccc2c(c1)c1nc3ccccc3nc1n2CCn1c(=O)oc2ccccc21
Nc1c(C(=O)NCc2ccc(F)cc2)c2nc3ccccc3nc2n1CCCN1CCOCC1
CCc1ccc(NC(=O)c2cc(-c3ccc4c(c3)OCO4)on2)cc1
CCc1ccc(N(CC(=O)NCc2ccc3c(c2)OCO3)C(=O)c2csnn2)cc1
COc1ccc(C)cc1COC(=O)c1[nH]c(C)c(C(C)=O)c1C
COc1ccc(N(CC(=O)NCCSc2ccccn2)S(C)(=O)=O)cc1
COc1ccc(CNC(=O)CCCn2nc(C)c([N+](=O)[O-])c2C)cc1OC
Cc1nc2cc(C(=O)NCc3cccnc3)ccc2n1-c1ccc(F)cc1F
Cc1ccc(C(=O)NCCn2c(N)c(C#N)c3nc4ccccc4nc32)cc1
CCOC(=O)CNC(=O)N1CCC(CCC(=O)N(C)Cc2ccccc2)CC1
CCCC(=O)Nc1ccc(C(=O)O)cc1NC(=O)CCC
O=C(O)c1ccc2cccnc2c1O
COc1cccc(NC(=O)c2ccc3c(c2)OCCO3)c1
COc1ccc(-c2ncncc2-c2ccccc2)c(O)c1
O=C1C=CC(=O)N1c1ccc(N2CCCCC2)cc1
Cc1c([N+](=O)[O-])cc(N2C(=O)C=CC2=O)cc1[N+](=O)[O-]
CCOC(=S)SCC(=O)Nc1nc(C)c(C)s1
O=C(Nc1nnc(SCc2cccc3ccccc23)s1)C1COc2ccccc2O1 (configuration not stated)
NC(=O)C1Cc2ccccc2CN1S(=O)(=O)c1ccc(Cl)s1 (configuration not stated)
COc1ccccc1N(C)S(=O)(=O)c1ccc(C(=O)NC2CCCCCC2)cc1
COc1cc(OC)c(C(=O)OC(C)C(=O)NCc2ccc3c(c2)OCO3)cc1OC (configuration not stated)
C/C(=N\NC(=O)c1nnn(-c2nonc2N)c1C)c1ccc(-c2ccccc2)cc1
CC(=O)c1c(C)[nH]c(C(=O)Nc2ccc(C)cc2Br)c1C
